Inconclusive results are not listed. Active and inactive are the calls of the source. The calls were made as follows: active = hit-call score of the fitted dose curve at least 0.9, where 1 is the maximum; inconclusive = response in the unintended direction; inactive = score below 0.9.
What was measured:
[1] = biological target: D(1A) dopamine receptor (Homo sapiens) (UniProt P21728); experiment: NVS_GPCR_hDRD1: NovaScreen (NVS) G Protein-Coupled Receptor Assay for human Dopamine Receptor D1 (DRD1) (AID 2283269)
How it was run: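 Extracted HEK293 DRD1 is incubated 1 h with compound and a tritiated or iodinated radioligand, then filtered and counted. Screening runs 25 uM in duplicate with on-plate positive and negative controls.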

[2] = biological target: Muscarinic acetylcholine receptor M1 (Homo sapiens) (UniProt P11229); experiment: NVS_GPCR_hM1: NovaScreen (NVS) G Protein-Coupled Receptor Assay for human Muscarinic, M1 Receptor (AID 2283270)
How it was run: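 Actives from a duplicate 25 uM single-point screen were retested in concentration series. Binding measured as displacement of a radioligand from CHO-derived receptor preparation, 1 h incubation, filtration and scintillation counting, analysed as signal loss against DMSO.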

[3] = biological target: Muscarinic acetylcholine receptor M3 (Homo sapiens) (UniProt P20309); experiment: NVS_GPCR_hM3: NovaScreen (NVS) G Protein-Coupled Receptor Assay for human Muscarinic, M3 Receptor (AID 2283272)
How it was run: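 Radioligand displacement binding on human M3 receptor in CHO-derived membranes, 1 h incubation, filter-based scintillation counting. Primary screen in duplicate at 25 uM; actives followed up in concentration series; loss of signal versus DMSO.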

[4] = biological target: Muscarinic acetylcholine receptor M2 (Homo sapiens) (UniProt P08172); experiment: NVS_GPCR_hM2: NovaScreen (NVS) G Protein-Coupled Receptor Assay for human Muscarinic, M2 Receptor (AID 2283273)
How it was run: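 CHO-expressed human M2 receptor preparation, competitive displacement of a radioligand read by filter-based scintillation counting after 1 h. Single 25 uM duplicate screen, then concentration-response follow-up of actives; DMSO baseline.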

[5] = biological target: human Muscarinic, M4 Receptor, CHRM4 (gene 1132) (UniProt P08173); experiment: NVS_GPCR_hM4: NovaScreen (NVS) G Protein-Coupled Receptor Assay for human Muscarinic, M4 Receptor (AID 2283274)
How it was run: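 Filter-based scintillation counting of radioligand bound to CHO-expressed human M4 preparations after 1 h; loss of signal fitted versus DMSO. Initial duplicate testing at 25 uM, concentration-response follow-up for actives.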

[6] = biological target: Muscarinic acetylcholine receptor M5 (Homo sapiens) (UniProt P08912); experiment: NVS_GPCR_hM5: NovaScreen (NVS) G Protein-Coupled Receptor Assay for human Muscarinic, M5 Receptor (AID 2283275)
How it was run: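 Chemicals passing a primary duplicate screen at 25 uM were run as singleton concentration series, maximum 50 uM. Displacement of a specific radioligand from CHO-extracted receptor was read by filter scintillation after 1 h, relative to DMSO.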

[7] = biological target: human Neuropeptide Receptor Y1 (NPY1), NPY1R (gene 4886) (UniProt P25929); experiment: NVS_GPCR_hNPY1: NovaScreen (NVS) G Protein-Coupled Receptor Assay for human Neuropeptide Receptor Y1 (NPY1) (AID 2283276)
How it was run: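 Displacement of specific radioligand from NPY1 receptor of SK-N-MC origin, read by filtration and scintillation after 1 h. Compounds first tested at 25 uM in duplicate, then actives in concentration series; signal loss relative to DMSO.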

[8] = biological target: human Neurokinin, NK2 Receptor, TACR2 (gene 6865) (UniProt P21452); experiment: NVS_GPCR_hNK2: NovaScreen (NVS) G Protein-Coupled Receptor Assay for human Neurokinin, NK2 Receptor (AID 2283278);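 also: actives reduce bound radioligand signal relative to DMSO baseline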
How it was run: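 Test chemicals displace a radioligand from receptor prepared from CHO cells in a cell-free format, read after 4 hours by scintillation counting on filters. Screening starts at 25 uM in duplicate, and active chemicals then go to concentration series.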

[9] = biological target: human Opioid Receptor Delta 1 (Opiate D1), OPRD1 (gene 4985) (UniProt P41143); experiment: NVS_GPCR_hOpiate_D1: NovaScreen (NVS) G Protein-Coupled Receptor Assay for human Opioid Receptor Delta 1 (Opiate D1) (AID 2283280)
How it was run: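 Membrane preparations from CHO cells bearing the human receptor were incubated 1 h with test chemical, and bound radioligand was counted after filtration. Actives from 25 uM duplicate screening were retested in concentration-response.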

[10] = biological target: rat Serotonin, 5-Hydroxytryptamine Receptor 1 (5HT1), Non-Selective Binding, Htr1a (gene 24473) (UniProt P19327); experiment: NVS_GPCR_r5HT1_NonSelective: NovaScreen (NVS) G Protein-Coupled Receptor Assay for rat Serotonin, 5-Hydroxytryptamine Receptor 1 (5HT1), Non-Selective Binding (AID 2283286)
How it was run: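 Binding of a radioligand to rat cortex membranes is read by filtration and scintillation counting after 1 h. Compounds were screened at 25 uM in duplicate. Actives were then titrated to a top of 50 uM. DMSO is the baseline.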

[11] = tested on: 5-hydroxytryptamine receptor 2C (pig); experiment: NVS_GPCR_p5HT2C: NovaScreen (NVS) G Protein-Coupled Receptor Assay for pig Serotonin, 5-Hydroxytryptamine Receptor 2C (5HT2C) (AID 2283288)
How it was run: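 Radioligand displacement on membranes from pig choroid plexus, detected by filter scintillation counting after 1 h. Tested first at a single 25 uM in duplicate, then in concentration-response for actives; DMSO served as baseline.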

[12] = biological target: Neuropeptide Y receptor type 2 (Homo sapiens) (UniProt P49146); experiment: NVS_GPCR_hNPY2: NovaScreen (NVS) G Protein-Coupled Receptor Assay for human Neuropeptide Receptor Y2 (NPY2) (AID 2283277)
How it was run: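 Chemicals were first tested in duplicate at 25 uM, then actives in singleton concentration series to 50 uM. Tracer binding to SK-N-MC-derived protein measured cell-free after 1 h via filter scintillation; signal loss relative to DMSO.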

[13] = biological target: human Purinergic Receptor P2Y, P2RY1 (gene 5028) (UniProt P47900); experiment: NVS_GPCR_hPY2: NovaScreen (NVS) G Protein-Coupled Receptor Assay for human Purinergic Receptor P2Y (AID 2283281)
How it was run: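 Filtration scintillation readout of radioligand displacement on U937 extract, measured 1 h post-dosing. Single 25 uM duplicate screen, then singleton concentration series to 50 uM for chemicals passing threshold; DMSO as baseline.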

[14] = biological target: human Thromboxane A2 Receptor (TXA2), TBXA2R (gene 6915) (UniProt P21731); experiment: NVS_GPCR_hTXA2: NovaScreen (NVS) G Protein-Coupled Receptor Assay for human Thromboxane A2 Receptor (TXA2) (AID 2283282);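 also: actives reduce bound radioligand signal relative to DMSO baseline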
How it was run: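 Cell-free radioligand binding with human platelet-derived receptor; 1 h after dosing, filter-based scintillation counting, loss of signal vs DMSO. Primary screen in duplicate at 25 uM.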

[15] = tested on: rabbit Platelet Activating Factor Receptor (PAF), gene 100354046; experiment: NVS_GPCR_rabPAF: NovaScreen (NVS) G Protein-Coupled Receptor Assay for rabbit Platelet Activating Factor Receptor (PAF) (AID 2283287)
How it was run: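 Rabbit platelet membrane preparation; radioligand displacement read by filter-based scintillation counting 1 h after dosing, loss of signal versus DMSO. Primary screen in duplicate at 25 uM, actives followed up in concentration series.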

[16] = biological target: mouse Cholecystokinin, CCK1 Receptor (CCKA), Cckar (gene 12425) (UniProt O08786); experiment: NVS_GPCR_mCCKAPeripheral: NovaScreen (NVS) G Protein-Coupled Receptor Assay for mouse Cholecystokinin, CCK1 Receptor (CCKA) (AID 2283285)
How it was run: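 Chemicals were first screened in duplicate at 25 uM, with those meeting threshold (e.g., 30% inhibition) retested in singleton concentration series to 50 uM maximum. Binding of radioligand to mouse pancreatic membranes was read after 2 h by filtration and scintillation counting.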

[17] = biological target: human Orphanin, Opioid Related Nociceptin Receptor 1 (ORL1), OPRL1 (gene 4987) (UniProt P41146); experiment: NVS_GPCR_hORL1: NovaScreen (NVS) G Protein-Coupled Receptor Assay for human Orphanin, Opioid Related Nociceptin Receptor 1 (ORL1) (AID 2283283)
How it was run: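 Cell-free binding using HEK293-derived receptor protein: radioligand displacement measured by filter scintillation 1 hour after dosing. Primary testing at 25 uM in duplicate, followed by singleton concentration series up to 50 uM; DMSO served as negative control.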

Measured: AC50

Chain of Muscarinic acetylcholine receptor M5 (Homo sapiens) (P08912 whole entry, looked up): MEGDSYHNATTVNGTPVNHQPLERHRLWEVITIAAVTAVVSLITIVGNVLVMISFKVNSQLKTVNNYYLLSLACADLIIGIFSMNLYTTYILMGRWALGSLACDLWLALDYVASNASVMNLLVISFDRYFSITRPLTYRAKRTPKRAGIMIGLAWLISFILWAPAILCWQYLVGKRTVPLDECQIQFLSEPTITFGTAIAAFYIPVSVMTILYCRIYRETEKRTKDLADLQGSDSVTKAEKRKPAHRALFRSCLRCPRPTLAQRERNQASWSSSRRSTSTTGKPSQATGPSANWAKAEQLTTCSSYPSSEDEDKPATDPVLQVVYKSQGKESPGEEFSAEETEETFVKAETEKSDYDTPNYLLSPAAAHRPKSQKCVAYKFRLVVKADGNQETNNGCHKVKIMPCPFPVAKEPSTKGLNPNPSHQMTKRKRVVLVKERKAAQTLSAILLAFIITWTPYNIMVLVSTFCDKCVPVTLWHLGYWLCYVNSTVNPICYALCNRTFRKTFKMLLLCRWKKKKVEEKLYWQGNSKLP
Chain of human Thromboxane A2 Receptor (TXA2), TBXA2R (gene 6915) (P21731 whole entry, looked up): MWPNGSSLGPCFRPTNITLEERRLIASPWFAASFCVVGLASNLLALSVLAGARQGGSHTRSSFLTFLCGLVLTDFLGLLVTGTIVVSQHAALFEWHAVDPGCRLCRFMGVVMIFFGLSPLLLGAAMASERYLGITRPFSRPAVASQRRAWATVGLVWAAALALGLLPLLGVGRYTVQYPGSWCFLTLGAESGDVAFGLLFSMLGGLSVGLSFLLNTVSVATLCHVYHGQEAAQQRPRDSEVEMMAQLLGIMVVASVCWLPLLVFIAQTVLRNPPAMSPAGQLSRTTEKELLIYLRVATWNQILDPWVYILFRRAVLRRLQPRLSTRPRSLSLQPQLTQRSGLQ
Chain of human Muscarinic, M4 Receptor, CHRM4 (gene 1132) (P08173 whole entry, looked up): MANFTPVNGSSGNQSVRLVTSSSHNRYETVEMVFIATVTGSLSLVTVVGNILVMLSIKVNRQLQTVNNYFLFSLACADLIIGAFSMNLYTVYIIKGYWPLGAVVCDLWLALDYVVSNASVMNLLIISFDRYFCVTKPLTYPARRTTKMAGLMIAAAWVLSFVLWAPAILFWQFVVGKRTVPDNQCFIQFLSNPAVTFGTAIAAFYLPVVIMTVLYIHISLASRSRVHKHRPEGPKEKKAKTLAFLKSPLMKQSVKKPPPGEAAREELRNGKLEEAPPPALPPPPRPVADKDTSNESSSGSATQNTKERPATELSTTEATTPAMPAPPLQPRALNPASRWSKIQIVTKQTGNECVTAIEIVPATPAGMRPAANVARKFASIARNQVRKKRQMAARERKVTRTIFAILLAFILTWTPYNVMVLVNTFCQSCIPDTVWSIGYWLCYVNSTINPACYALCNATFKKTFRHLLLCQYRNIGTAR
Chain of rat Serotonin, 5-Hydroxytryptamine Receptor 1 (5HT1), Non-Selective Binding, Htr1a (gene 24473) (P19327 whole entry, looked up): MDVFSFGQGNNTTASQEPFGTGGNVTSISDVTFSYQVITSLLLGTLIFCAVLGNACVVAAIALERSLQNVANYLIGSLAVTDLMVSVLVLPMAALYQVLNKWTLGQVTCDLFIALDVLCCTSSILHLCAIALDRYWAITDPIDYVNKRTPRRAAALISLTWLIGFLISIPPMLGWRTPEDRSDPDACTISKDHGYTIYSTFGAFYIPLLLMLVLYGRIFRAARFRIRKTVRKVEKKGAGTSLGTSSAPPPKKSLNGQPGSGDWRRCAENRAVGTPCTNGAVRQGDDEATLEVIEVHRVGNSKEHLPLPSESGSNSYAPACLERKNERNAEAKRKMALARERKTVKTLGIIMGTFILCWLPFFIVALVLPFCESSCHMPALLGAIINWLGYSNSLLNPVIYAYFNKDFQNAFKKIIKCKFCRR
Chain of human Opioid Receptor Delta 1 (Opiate D1), OPRD1 (gene 4985) (P41143 whole entry, looked up): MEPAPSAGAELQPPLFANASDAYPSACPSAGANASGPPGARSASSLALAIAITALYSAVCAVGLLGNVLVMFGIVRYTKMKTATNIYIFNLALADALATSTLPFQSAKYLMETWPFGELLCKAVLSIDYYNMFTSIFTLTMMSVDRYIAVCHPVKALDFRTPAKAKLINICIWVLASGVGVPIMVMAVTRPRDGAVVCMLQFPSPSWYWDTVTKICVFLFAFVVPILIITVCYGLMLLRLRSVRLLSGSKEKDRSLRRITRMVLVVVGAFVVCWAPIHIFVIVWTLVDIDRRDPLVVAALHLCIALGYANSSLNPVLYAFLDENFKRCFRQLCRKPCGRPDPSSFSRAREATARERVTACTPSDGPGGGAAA
Chain of D(1A) dopamine receptor (Homo sapiens) (P21728 whole entry, looked up): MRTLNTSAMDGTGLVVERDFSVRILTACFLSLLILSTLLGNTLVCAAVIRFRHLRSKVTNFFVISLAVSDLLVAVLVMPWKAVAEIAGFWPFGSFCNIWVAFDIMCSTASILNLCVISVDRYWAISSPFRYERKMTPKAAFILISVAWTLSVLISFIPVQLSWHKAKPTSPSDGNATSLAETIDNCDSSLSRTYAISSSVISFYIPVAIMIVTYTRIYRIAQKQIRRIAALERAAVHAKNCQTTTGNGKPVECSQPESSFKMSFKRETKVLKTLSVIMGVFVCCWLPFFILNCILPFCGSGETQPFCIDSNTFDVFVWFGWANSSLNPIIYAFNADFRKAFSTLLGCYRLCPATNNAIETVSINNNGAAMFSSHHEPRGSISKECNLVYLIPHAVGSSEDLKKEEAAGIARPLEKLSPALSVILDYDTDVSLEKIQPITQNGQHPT
Chain of human Neurokinin, NK2 Receptor, TACR2 (gene 6865) (P21452 whole entry, looked up): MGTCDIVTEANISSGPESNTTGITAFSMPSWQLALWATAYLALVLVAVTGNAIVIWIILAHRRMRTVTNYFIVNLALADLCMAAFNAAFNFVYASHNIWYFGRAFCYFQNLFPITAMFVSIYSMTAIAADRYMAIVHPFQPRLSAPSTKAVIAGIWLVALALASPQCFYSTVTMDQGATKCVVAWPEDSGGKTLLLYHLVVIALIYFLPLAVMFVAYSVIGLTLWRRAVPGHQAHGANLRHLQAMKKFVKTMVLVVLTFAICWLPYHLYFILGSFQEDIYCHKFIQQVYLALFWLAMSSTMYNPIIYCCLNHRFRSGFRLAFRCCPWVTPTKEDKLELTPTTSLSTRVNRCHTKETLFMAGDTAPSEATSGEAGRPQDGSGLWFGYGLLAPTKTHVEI
Chain of Muscarinic acetylcholine receptor M2 (Homo sapiens) (P08172 whole entry, looked up): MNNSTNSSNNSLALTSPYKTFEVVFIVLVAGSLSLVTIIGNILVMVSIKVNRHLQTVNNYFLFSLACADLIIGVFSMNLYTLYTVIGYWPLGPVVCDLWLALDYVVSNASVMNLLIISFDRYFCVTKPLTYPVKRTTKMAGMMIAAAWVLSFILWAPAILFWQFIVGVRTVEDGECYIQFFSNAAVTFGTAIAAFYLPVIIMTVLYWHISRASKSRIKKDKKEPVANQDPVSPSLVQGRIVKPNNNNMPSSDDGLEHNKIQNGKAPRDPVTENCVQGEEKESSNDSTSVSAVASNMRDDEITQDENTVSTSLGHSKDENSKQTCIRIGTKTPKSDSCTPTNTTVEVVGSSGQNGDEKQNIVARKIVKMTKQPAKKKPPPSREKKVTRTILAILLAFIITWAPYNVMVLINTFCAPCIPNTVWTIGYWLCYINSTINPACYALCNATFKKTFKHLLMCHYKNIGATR
Chain of Neuropeptide Y receptor type 2 (Homo sapiens) (P49146 whole entry, looked up): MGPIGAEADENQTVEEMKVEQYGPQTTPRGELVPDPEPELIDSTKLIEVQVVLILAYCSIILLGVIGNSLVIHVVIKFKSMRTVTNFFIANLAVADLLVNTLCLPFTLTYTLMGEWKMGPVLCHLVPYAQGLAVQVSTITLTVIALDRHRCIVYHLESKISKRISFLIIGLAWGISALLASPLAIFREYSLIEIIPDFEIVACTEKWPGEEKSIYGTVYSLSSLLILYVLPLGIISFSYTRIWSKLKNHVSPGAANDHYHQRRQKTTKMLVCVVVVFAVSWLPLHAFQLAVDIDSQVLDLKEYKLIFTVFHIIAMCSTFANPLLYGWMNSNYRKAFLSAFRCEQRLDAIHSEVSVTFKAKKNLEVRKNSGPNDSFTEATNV
Chain of Muscarinic acetylcholine receptor M3 (Homo sapiens) (P20309 whole entry, looked up): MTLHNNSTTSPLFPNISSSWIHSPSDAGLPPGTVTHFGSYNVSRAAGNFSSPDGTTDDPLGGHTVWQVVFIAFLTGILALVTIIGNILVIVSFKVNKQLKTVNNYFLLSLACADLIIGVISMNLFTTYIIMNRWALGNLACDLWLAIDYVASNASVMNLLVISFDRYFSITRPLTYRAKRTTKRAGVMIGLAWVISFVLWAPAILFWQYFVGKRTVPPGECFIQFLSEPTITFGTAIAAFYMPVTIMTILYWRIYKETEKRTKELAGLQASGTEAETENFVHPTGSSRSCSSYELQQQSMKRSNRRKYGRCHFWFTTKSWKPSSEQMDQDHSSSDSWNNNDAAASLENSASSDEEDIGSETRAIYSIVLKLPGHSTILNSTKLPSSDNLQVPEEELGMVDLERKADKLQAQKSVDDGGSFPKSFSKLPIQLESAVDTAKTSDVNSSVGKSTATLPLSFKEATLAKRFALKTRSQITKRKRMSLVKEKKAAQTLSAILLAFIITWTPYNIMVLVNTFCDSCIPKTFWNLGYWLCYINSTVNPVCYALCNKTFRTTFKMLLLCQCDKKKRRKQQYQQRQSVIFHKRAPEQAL
Chain of human Neuropeptide Receptor Y1 (NPY1), NPY1R (gene 4886) (P25929 whole entry, looked up): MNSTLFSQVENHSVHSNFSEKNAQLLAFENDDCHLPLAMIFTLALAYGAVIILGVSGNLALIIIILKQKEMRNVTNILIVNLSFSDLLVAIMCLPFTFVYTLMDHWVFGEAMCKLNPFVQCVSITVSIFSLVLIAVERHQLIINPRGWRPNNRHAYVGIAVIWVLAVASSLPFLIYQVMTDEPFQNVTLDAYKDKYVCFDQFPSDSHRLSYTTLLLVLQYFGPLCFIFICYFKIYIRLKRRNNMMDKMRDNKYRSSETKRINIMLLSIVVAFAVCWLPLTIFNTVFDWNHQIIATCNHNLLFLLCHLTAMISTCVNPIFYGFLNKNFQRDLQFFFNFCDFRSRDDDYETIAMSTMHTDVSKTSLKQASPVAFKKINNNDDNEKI

c1ccc(C(O[C@@H]2CCCN(CCc3ccc4c(c3)OCO4)C2)c2ccccc2)cc1
inactive: [7]
active: [1] 4.11 µM | [2] 0.031 µM | [3] 0.0184 µM | [4] 0.0461 µM | [5] 0.0501 µM | [6] 0.00937 µM | [8] 5.79 µM | [9] 19.4 µM | [10] 9.62 µM | [11] 5.08 µM

CCCCCCCCCCCCCCCCOS(=O)(=O)O
inactive: [12]
active: [1] 4.49 µM | [3] 8.33 µM | [6] 8.94 µM | [9] 3.9 µM | [13] 5.47 µM | [14] 12.5 µM

Cc1cccc(O)c1C
inactive: [14]

COc1cc2c(c(OC)c1OC)-c1ccc(OC)c(=O)cc1[C@@H](NC(C)=O)CC2
active: [15] 17.1 µM

CC(C)C(=O)Nc1ccc([N+](=O)[O-])c(C(F)(F)F)c1
active: [14] 4.96 µM
inactive: [16] | [11]

COCc1nnc(-c2ccc[n+]([O-])c2)n1-c1c(Cl)c(Cl)cc2[nH]c(=O)c(=O)[nH]c12
inactive: [11]

C=CCc1cc(S(=O)(=O)c2ccc(O)c(CC=C)c2)ccc1O
active: [1] 9.78 µM | [6] 25 µM | [8] 20.6 µM | [9] 15.5 µM | [14] 6.66 µM | [15] 20 µM | [11] 7.68 µM
inactive: [5] | [17]

CCCCCCCC/C=C\CCCCCCCC(=O)OC[C@@H](O)[C@H]1OC[C@H](O)[C@H]1O
inactive: [12]
active: [1] 34.5 µM | [14] 25 µM

O=C(O)c1ccc2c(c1)nc(C(=O)NC1CCN(C3CC3)CC1)n2Cc1cc(-c2ccc(Cl)s2)on1
inactive: [9] | [10]

CCn1nc(C)c2c1C(=O)NCC(c1ccc(O)cc1)=N2
active: [14] 14.4 µM
inactive: [1] | [2] | [4] | [5] | [6] | [7] | [8] | [10] | [11]

— PubChem BioAssay (EPA / NIEHS)
